# Unmarked numbers belong to inactive results. Results filed as inconclusive are left out. Entries that show only a call come without a potency. The source made the active and inactive calls. Unless noted, calls come from the whole dose curve; as a rule, active = well fitted curve in the direction sought with a large enough effect in the repeat runs; inconclusive = weak or mixed curves; inactive = no such curve, though single readings can be large; an effect the other way counts as inactive or inconclusive.
# Columns and labels:
# [1] = qHTS assay to identify small molecule antagonists of the estrogen related receptor (ERR) signaling pathway from Tox21 library - cell viability counter screen (AID 1224834); note: nearly all actives have a fitted effect of over 30% in size
# How it was run: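 ERR reporter cells, 2,000 per well, rested 6 h, then exposed to compound in DMSO for 17.5 hours at 37 C. Viability read as fluorescence after 30 min with CellTiter-Fluor.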
# [2] = target: Luciferin 4-monooxygenase (Photinus pyralis) (UniProt P08659); experiment: qHTS assay to identify small molecule inhibitors of firefly luciferase (AID 1224835); note: nearly all actives have a fitted effect of over 25% in size; note: potency is the fitted concentration of half-maximal effect
# Chain of Luciferin 4-monooxygenase (Photinus pyralis) (P08659 whole entry, looked up): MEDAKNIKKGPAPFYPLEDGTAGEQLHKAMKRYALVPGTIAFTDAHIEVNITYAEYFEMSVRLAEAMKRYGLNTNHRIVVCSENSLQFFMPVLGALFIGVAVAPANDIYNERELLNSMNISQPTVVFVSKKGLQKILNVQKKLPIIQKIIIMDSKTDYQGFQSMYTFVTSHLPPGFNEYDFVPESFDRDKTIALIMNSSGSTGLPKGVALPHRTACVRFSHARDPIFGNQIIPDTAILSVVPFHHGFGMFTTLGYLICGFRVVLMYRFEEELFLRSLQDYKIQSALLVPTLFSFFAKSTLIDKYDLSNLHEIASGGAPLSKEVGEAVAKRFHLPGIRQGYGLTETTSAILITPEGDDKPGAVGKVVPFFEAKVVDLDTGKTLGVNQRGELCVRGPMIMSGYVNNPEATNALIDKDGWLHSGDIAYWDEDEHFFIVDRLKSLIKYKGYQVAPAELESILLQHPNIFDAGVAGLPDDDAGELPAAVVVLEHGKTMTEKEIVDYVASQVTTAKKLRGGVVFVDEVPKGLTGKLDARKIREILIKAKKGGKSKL
# How it was run: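 Quantitative HTS format; KM concentrations of both substrates. Purified P. pyralis FLuc activity quantified from luminescence images.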
# [3] = qHTS assay to identify small molecule agonists of the constitutive androstane receptor (CAR) signaling pathway - cell viability counter screen (AID 1224836); note: nearly all actives have a fitted effect of over 45% in size
# How it was run: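 Fluorescence from CellTiter-Fluor indicates live cells after 23 h exposure. The human hepatoma line expresses hCAR and a CYP2B6-2.2kb reporter. Incubation medium contains 0.75 uM PK11195 (final).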
# [4] = qHTS assay to identify small molecule antagonists of the constitutive androstane receptor (CAR) signaling pathway - cell viability counter screen (AID 1224837); note: nearly all actives have a fitted effect of over 45% in size
# How it was run: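 HepG2 cells stably carrying hCAR and CYP2B6-2.2kb reporter, stimulated with 50 nM CITCO and compounds at 15 concentrations for 23 h at 37 C. Viability measured by CellTiter-Fluor fluorescence.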
# [5] = qHTS assay to identify small molecule antagonists of the estrogen related receptor signaling pathway with the pleiotropic PPARgamma coactivator (PGC) from Tox21 10K library - cell viability counter screen (AID 1224840; active = well fitted cell-killing curve with a large enough effect in the repeat runs, not every such curve was filed as active; note: nearly all actives have a fitted effect of over 40% in size)
# How it was run: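 PGC/ERR cells (2,000/well) plated 6 h, then compound-treated for 17.5 h at 37 C. Viability measured by CellTiter-Fluor fluorescence after 30 min at 37 C, multiplexed with the pathway assay.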
# [6] = target: Thyrotropin receptor (Homo sapiens) (UniProt P16473); experiment: qHTS assay to identify small molecule agonists of the thyroid stimulating hormone receptor (TSHR) signaling pathway (AID 1224843; calls by dose curve; note: nearly all actives have a fitted effect of over 45% in size)
# Chain of Thyrotropin receptor (Homo sapiens) (P16473 whole entry, looked up): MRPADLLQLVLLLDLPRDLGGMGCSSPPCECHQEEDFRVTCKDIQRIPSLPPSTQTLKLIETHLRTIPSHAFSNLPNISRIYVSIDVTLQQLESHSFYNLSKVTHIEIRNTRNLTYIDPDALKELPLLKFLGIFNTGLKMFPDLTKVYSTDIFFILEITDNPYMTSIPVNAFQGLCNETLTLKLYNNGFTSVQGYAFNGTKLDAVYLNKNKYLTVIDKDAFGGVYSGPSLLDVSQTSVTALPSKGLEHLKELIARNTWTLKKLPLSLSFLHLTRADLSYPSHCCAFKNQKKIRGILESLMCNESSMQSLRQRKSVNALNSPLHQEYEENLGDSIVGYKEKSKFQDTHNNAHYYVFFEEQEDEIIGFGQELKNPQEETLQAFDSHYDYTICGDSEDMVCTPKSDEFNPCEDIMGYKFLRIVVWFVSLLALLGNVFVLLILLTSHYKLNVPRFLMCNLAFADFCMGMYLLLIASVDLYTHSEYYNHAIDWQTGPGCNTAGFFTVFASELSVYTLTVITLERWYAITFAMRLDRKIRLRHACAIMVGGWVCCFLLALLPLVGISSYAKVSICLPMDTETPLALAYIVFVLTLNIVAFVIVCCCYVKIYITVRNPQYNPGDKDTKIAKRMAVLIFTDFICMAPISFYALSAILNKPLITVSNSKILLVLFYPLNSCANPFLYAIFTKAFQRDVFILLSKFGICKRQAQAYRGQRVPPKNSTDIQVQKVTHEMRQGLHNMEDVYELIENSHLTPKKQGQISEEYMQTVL
# How it was run: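 TSHR-expressing HEK293 cells (800 per well) were exposed to compounds for 30 min at room temperature. cAMP was then detected by HTRF competition with cAMP-d2 and anti-cAMP cryptate, read after 1 h at room temperature. Fifteen concentrations, triplicate.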
# [7] = qHTS assay to identify small molecule agonists of the hypoxia (HIF-1) signaling pathway - cell viability counter screen (AID 1224844; calls by dose curve; note: nearly all actives have a fitted effect of over 50% in size; note: potency is the fitted concentration of half-maximal effect)
# How it was run: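 HRE-bla ME-180 cells, 2,000/well in 0.5% dialyzed FBS medium, treated 17 h at 37C with compounds. Viability read in the same wells as the bla reporter, by CellTiter-Glo luminescence after 30 min at room temperature.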
# [8] = qHTS assay to identify small molecule agonists of H2AX (AID 1224845; active = well fitted activation curve with a large enough effect in the signal ratio in the repeat runs, not every such curve was filed as active; the % refers to the signal ratio)
# How it was run: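 Wild-type CHO-K1 cells plated overnight, then exposed 3 hr at 37C to compounds at 15 concentrations (0.76% DMSO). Lysed, then HTRF anti-pH2AX(S139)-cryptate/anti-H2AX-d2 detection after 24 hr at room temperature; emissions 665 and 620 nm.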
# [9] = qHTS assay to identify small molecule agonists of the hypoxia (HIF-1) signaling pathway (AID 1224846; active = well fitted activation curve with a large enough effect in the signal ratio in the repeat runs, not every such curve was filed as active; the % refers to the signal ratio)
# How it was run: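 HRE-bla ME-180 beta-lactamase reporter cells in medium with 0.5% dialyzed FBS, pre-incubated 5 h then exposed to compounds 17 h at 37C, 5% CO2; reporter induction read with CCF4-AM FRET substrate.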
# [10] = qHTS assay to identify small molecule agonists of H2AX - cell viability counter screen (AID 1224847; calls by dose curve; note: top concentration of the series differs between compounds; nearly all actives have a fitted effect of over 30% in size)
# How it was run: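 Viability of CHO-K1 (wild type) cells after 3 hr compound exposure was measured by CellTiter-Glo luminescence.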
# [11] = qHTS RealTime-Glo MT Cell Viability Assay in HEK293 cells - 32 hour (AID 1224868); note: nearly all actives have a fitted effect of over 50% in size; note: potency is the fitted concentration of half-maximal effect
# How it was run: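 Homogeneous bioluminescent viability format in HEK293 cells (600 cells/well). Following 5 h at 37 C/5% CO2, 23 nL compound was pintooled; the signal was measured repeatedly during 40 h incubation.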
# [12] = A CellTox Green Cytotoxicity Assay to monitor cytotoxicity in HEK293 cells - 0 hour (AID 1224869); note: nearly all actives have a fitted effect of over 50% in size
# How it was run: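 HEK293 cells, 600/well, were preincubated 5 hours and then exposed to compounds at 37 C for up to 40 hours. A cell-impermeant cyanine dye staining dead-cell DNA was read by fluorescence at 0, 8, 16, 24, 32 and 40 h time points.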
# [13] = qHTS RealTime-Glo MT Cell Viability Assay in HepG2 cells - 24 hour (AID 1224867); note: nearly all actives have a fitted effect of over 50% in size
# How it was run: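 Cell number in HepG2 cultures estimated from NanoLuc luminescence generated by metabolic reduction of a prosubstrate by living cells. The homogeneous, nonlytic format allowed repeated reads at 0, 8, 16, 24, 32 and 40 h of compound exposure.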
# [14] = qHTS assay to identify small molecule antagonists of the estrogen related receptor signaling pathway with the pleiotropic PPARgamma coactivator (PGC) from Tox21 10K library (AID 1224841; call rule not given here)
# How it was run: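 PGC/ERR cell line, 2,000 cells/well, pre-incubated 6 hours at 37 C, then exposed to compounds for 18 hours at 37 C; luciferase read with One-Glo luminescence after 30 min at room temperature.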
# [15] = qHTS assay to identify small molecule antagonists of the estrogen related receptor (ERR) signaling pathway from Tox21 library (AID 1224848); note: nearly all actives have a fitted effect of over 50% in size
# How it was run: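 Cells: ERR line, 2,000/well; 6 h preincubation 37 C/5% CO2. Cpd in DMSO via pin tool; 18 h, 37 C. ONE-Glo, 30 min RT, luminescence.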
# [16] = target: Nuclear receptor subfamily 1 group I member 3 (Homo sapiens) (UniProt Q14994); experiment: qHTS assay to identify small molecule antagonists of the constitutive androstane receptor (CAR) signaling pathway (AID 1224838); note: nearly all actives have a fitted effect of over 40% in size
# Chain of Nuclear receptor subfamily 1 group I member 3 (Homo sapiens) (Q14994 whole entry, looked up): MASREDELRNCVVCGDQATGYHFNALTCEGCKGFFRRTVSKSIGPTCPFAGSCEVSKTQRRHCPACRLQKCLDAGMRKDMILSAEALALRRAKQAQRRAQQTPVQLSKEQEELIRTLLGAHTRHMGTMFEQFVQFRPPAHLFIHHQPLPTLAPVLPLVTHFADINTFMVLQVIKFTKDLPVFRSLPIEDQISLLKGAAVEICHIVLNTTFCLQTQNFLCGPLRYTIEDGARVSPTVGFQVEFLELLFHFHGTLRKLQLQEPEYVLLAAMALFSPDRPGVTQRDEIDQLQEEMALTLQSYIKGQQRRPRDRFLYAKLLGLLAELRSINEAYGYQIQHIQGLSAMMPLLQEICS
# How it was run: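 HepG2 cells stably carrying hCAR and a CYP2B6-2.2kb luciferase reporter, seeded 4 hrs before compound (15 concentrations). Stimulated with 50 nM CITCO for 24 hr at 37 C. ONE-Glo luminescence read after 30 min at room temperature.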
# [17] = target: Nuclear receptor subfamily 1 group I member 3 (Homo sapiens) (UniProt Q14994); experiment: qHTS assay to identify small molecule agonists of the constitutive androstane receptor (CAR) signaling pathway (AID 1224839); note: nearly all actives have a fitted effect of over 15% in size
# How it was run: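 Stable hCAR/CYP2B6-2.2kb HepG2 line in DMEM with 10% FBS; compounds (15 concentrations) and 0.75 uM PK11195 final, 24 h at 37 C/5% CO2, then ONE-Glo luminescence after 30 min.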
# [18] = qHTS assay to identify small molecule agonists of the estrogen related receptor signaling pathway with the pleiotropic PPARgamma coactivator (PGC) from Tox21 10K library (AID 1224842); note: nearly all actives have a fitted effect of over 15% in size
# How it was run: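 PGC/ERR reporter cells (NTP line) were seeded 2,000 per well, rested 6 h at 37 C/5% CO2, then pin-dosed with compounds in DMSO for 18 h at 37 C; luciferase read by One-Glo luminescence after 30 min at room temperature.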
# [19] = qHTS assay to identify small molecule agonists of the estrogen related receptor (ERR) signaling pathway from Tox21 library (AID 1224849; calls by dose curve; note: nearly all actives have a fitted effect of over 15% in size); details: ERR reporter cell line, ONE-Glo luciferase, 18 h; at 92.4 µM (top of the series) unless noted
# How it was run: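 ERR reporter cells (NTP line) pre-incubated 6 hours at 37 C, then exposed to compounds for 18 hours at 37 C. ONE-Glo luciferase luminescence was read after 30 minutes at room temperature.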
SMILES,Potency [1],Potency [2],Potency [3],Potency [4],Potency [5],Potency [6],Potency [7],Potency [8],outcome [9],Potency [10],Potency [11],Potency [12],Potency [13],Potency [14],Potency [15],Potency [16],Potency [17],Potency [18],"activity change, positive = activation [19]"
CCCCCCCC/C=C\CCCCCCCC(=O)OCCO,inactive,inactive,inactive,inactive,inactive,inactive,inactive,inactive,inactive,inactive,inactive,inactive,–,–,–,–,–,–,–
CC(CN(CCN(CC(C)OCCO)CC(C)OCCO)CC(C)OCCO)OCCO (stereo not drawn),inactive,inactive,inactive,inactive,inactive,inactive,inactive,inactive,inactive,–,23.7 µM (active),inactive,–,–,–,–,–,–,–
CCCCCCCCCCCCCCCC(=O)OCC,inactive,inactive,inactive,inactive,inactive,inactive,inactive,inactive,inactive,inactive,inactive,inactive,inactive,–,–,–,–,–,–
CC(=O)c1ccc[nH]1,inactive,inactive,inactive,inactive,inactive,–,inactive,inactive,inactive,inactive,inactive,inactive,inactive,–,–,–,–,–,–
CC1CCC(C(C)CS)CC1S (stereo not drawn),inactive,inactive,inactive,inactive,inactive,inactive,54.9 µM (active),–,–,inactive,inactive,inactive,inactive,inactive,inactive,–,–,–,–
COc1ccc(C)cc1,inactive,inactive,inactive,inactive,inactive,inactive,inactive,inactive,inactive,inactive,inactive,inactive,inactive,–,–,–,–,–,–
O=C(Nc1ccc(C(=O)O)c(O)c1)c1ccccc1,inactive,27.5 µM (active),–,inactive,inactive,inactive,inactive,inactive,inactive,inactive,inactive,inactive,inactive,–,–,inactive,inactive,–,–
CCCCCCCC/C=C/C(=O)O,inactive,inactive,inactive,inactive,inactive,–,inactive,inactive,inactive,inactive,inactive,inactive,inactive,–,–,–,–,–,–
CCOc1ncc(F)c(=O)[nH]1,inactive,inactive,inactive,inactive,inactive,inactive,inactive,inactive,inactive,inactive,inactive,inactive,inactive,–,–,–,–,–,–
C[C@@H]1C[C@H]2[C@@H]3CCC4=CC(=O)C=C[C@]4(C)[C@@]3(F)[C@@H](O)C[C@]2(C)[C@@]1(O)C(=O)COP(=O)(O)O,inactive,inactive,inactive,inactive,inactive,inactive,inactive,inactive,inactive,inactive,inactive,inactive,inactive,–,–,–,–,–,–
CCC(CO)(CO)CO,inactive,inactive,inactive,inactive,inactive,inactive,inactive,inactive,inactive,inactive,inactive,inactive,inactive,–,–,–,–,–,–
Nc1nc(-c2ccc([N+](=O)[O-])cc2)cs1,inactive,inactive,inactive,inactive,inactive,inactive,inactive,inactive,inactive,inactive,inactive,inactive,inactive,–,–,–,–,–,–
CCCCC(CC)COS(=O)(=O)O (stereo not drawn),inactive,inactive,inactive,inactive,inactive,–,inactive,inactive,inactive,inactive,inactive,inactive,inactive,inactive,inactive,–,–,inactive,–
O=C(O)c1cc(Cl)cc(Cl)c1O,inactive,inactive,inactive,inactive,inactive,–,inactive,inactive,inactive,–,inactive,inactive,inactive,inactive,inactive,–,–,inactive,–
CCCCOC(=O)CCCCC(=O)OCCCC,inactive,inactive,inactive,inactive,inactive,–,inactive,inactive,inactive,inactive,inactive,inactive,inactive,inactive,inactive,–,–,inactive,-0.363%
COc1ccc(-n2nc(C(F)F)cc2-c2ccc(S(C)=O)cc2)cc1 (stereo not drawn),inactive,inactive,inactive,inactive,inactive,inactive,inactive,inactive,inactive,inactive,inactive,inactive,inactive,–,–,–,–,–,–
NC(=O)c1ccccc1[N+](=O)[O-],inactive,inactive,inactive,inactive,inactive,inactive,inactive,inactive,inactive,inactive,inactive,inactive,inactive,–,–,–,–,–,–

# Reference: PubChem BioAssay (Tox21)
